Shown are actives, neighbours in structure and some others; about 1.5% of the full set was active somewhere.
TLR4-MyD88 BLA: inhibitors of TLR4-MyD88 association in cells, primary screen, cell-based, HeLa CL3-4, BLA complementation, FRET ratio. Toll-like receptor 4 (Homo sapiens) + Myeloid differentiation primary response protein …. HeLa CL3-4 TLR4/MyD88 BLA complementation. inhibition, % at 8.4 µM. hit rate 0.18% among 200,000. AID 861, 2007; in the data active = inhibition above about 25%;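 note: 0% = vehicle and 100% = reference inhibitor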
ABHD5-PLIN5 inh: ABHD5-PLIN5 interaction inhibitors, primary screen, cell lysate, split luciferase complementation, luminescence | Perilipin-5 (Homo sapiens) + 1-acylglycerol-3-phosphate O-acyltransferase ABHD5 (Homo … | Split G. princeps luciferase complementation, 4 h | inhibition, % at 4 µM | hit rate 0.78% among 360,000 | AID 602281, 2012;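 active = inhibition above the mean inhibition across every tested compound plus 3 SD, cut at about 22% in these data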;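 note: 0% = DMSO only wells and the 100% control is not disclosed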
NOD2-RIPK2 inh: NOD2-RIPK2 binding disruptors in cells, primary screen, fluorescence, CHO cells, BLA complementation | Receptor-interacting serine/threonine-protein kinase 2 (Homo sapiens), O43353 | CCF4 ratio | inhibition, % at 4.98 µM | hit rate 0.38% among 360,000 | AID 624267, 2012; in the data active = inhibition above about 21%;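 note: 0% = vehicle only and 100% = reference blocker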
NTR1 agonist: agonists of human NTR1, primary screen, imaging, U2OS cells, beta-arrestin-GFP, high content | Neurotensin receptor type 1 (Homo sapiens), P30989 | NTR1-U2OS beta-arrestin-GFP spot imaging, agonist mode | activation, % at 20 µM | hit rate 0.17% among 330,000;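 active = activation at or above 40% of the spot to cytoplasm intensity ratio, with at least 20 cells analyzed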;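 note: 0% = DMSO without peptide and 100% = 100 nM NTR1 peptide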
B2AR ag: beta2AR agonists driving receptor internalization, primary screen, cell-based, FAP fluorogen, flow cytometry | response, % (test concentration not listed) | Am2.2-beta2AR cells | hit rate 0.43% among 340,000 | AID 504454, 2011 | Beta-2 adrenergic receptor (Homo sapiens), P07550;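 active = response above a set limit, near 3 SD of response in nonfluorescent compounds, cut at about 42% in these data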
TLR9-MyD88 inh: inhibitors of TLR9-MyD88 association in cells, primary screen, cell-based, CHO, BLA complementation, fluorescence; CCF4 FRET ratio; inhibition, % at 4.98 µM; hit rate 0.21% among 340,000; AID 504734, 2011;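 active = inhibition above the mean over all tested compounds plus 3 SD, cut at about 21% in these data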;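 note: 0% = DMSO only wells and 100% = clavulanate BLA inhibitor control wells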
ABHD5 PLIN5 conf: ABHD5-PLIN5 interaction inhibitors, confirmation, biochemical, luminescence. inhibition, % at 4 µM. hit rate 67% among 2,200. shares compounds with ABHD5-PLIN5 inh; in the data active = inhibition above about 23%;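 note: 0% = DMSO vehicle wells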
HNF4 split-luc: HNF4 dimerization inhibitors, counter-screen for ABHD5-PLIN5 interaction inhibitor project, biochemical, split-luciferase complementation, luminescence. inhibition, % at 4 µM. shares compounds with ABHD5-PLIN5 inh. hit rate 77% among 2,200. AID 651674, 2012;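 active = mean inhibition across replicate wells exceeding the computed hit threshold, cut at about 13% in these data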;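 note: light from luciferase halves that rejoin when HNF4 fusion proteins dimerize; 0% = DMSO only wells and the 100% control is not given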
Target sequence (P41235 whole entry, looked up, the tested form may be a part): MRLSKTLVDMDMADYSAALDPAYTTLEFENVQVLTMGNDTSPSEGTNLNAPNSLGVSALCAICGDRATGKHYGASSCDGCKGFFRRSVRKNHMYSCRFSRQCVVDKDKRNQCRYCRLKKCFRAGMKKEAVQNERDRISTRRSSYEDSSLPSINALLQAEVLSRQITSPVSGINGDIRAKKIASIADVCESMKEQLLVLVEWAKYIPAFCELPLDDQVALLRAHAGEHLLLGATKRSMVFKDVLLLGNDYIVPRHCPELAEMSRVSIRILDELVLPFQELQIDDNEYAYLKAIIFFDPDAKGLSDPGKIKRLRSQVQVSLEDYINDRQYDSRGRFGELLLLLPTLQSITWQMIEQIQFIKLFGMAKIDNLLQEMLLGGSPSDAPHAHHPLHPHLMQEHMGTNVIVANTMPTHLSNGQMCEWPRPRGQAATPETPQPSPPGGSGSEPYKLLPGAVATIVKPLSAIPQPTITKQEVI
Active calls of the source: *; x = no result given.

SMILES | TLR4-MyD88 BLA | ABHD5-PLIN5 inh | NOD2-RIPK2 inh | NTR1 agonist | B2AR ag | TLR9-MyD88 inh | ABHD5 PLIN5 conf | HNF4 split-luc
COc1ccc(CC(=O)n2[nH]c(=O)cc(C)c2=O)cc1OC | x | 41.8* | 8.0 | -0.3 | -0.7 | -4.6 | 64.6* | 86.6*
O=C(NCCc1ccccc1)C1CCCN1C(=O)NCc1ccccc1 (centres undefined) | -6.8 | -1.3 | -9.5 | -0.7 | 0.4 | -1.2 | x | x
CCc1c(C)sc(NC(=O)c2cccs2)c1C#N | -2.0 | 23.6* | -11.7 | 4.4 | -5.2 | 0.4 | -6.5 | -9.9
COc1ccc(-c2cc3ccc(OCC(C)=O)cc3oc2=O)cc1 | x | -5.6 | 0.7 | -0.8 | 3.9 | -7.5 | x | x
O=C(N/N=C/C=C/c1ccco1)/C(=C/c1ccccc1)NC(=O)c1ccccc1 | 12.5 | 33.3* | -2.9 | 0.6 | -10.1 | 3.6 | 52.1* | 48.5*
Cc1cc(C)nc(N2N=C(C(C)(C)C)CC2=O)n1 | 9.0 | 37.5* | -2.0 | -0.4 | -2.0 | 3.0 | 6.7 | 26.3*
CC(NC(=O)COC(=O)C1CCC1)c1ccccc1 (centres undefined) | x | 23.5* | -8.7 | 1.8 | -5.1 | -7.0 | 4.1 | 1.1
Cc1ccc(NC2=C(Cl)C(=O)c3ccccc3C2=O)cc1 | -6.8 | 0.7 | -3.2 | x | 35.5 | -7.0 | x | x
CC(/C=C/c1cccc([N+](=O)[O-])c1)=N/NC(=O)c1cccnc1 | 2.1 | 28.9* | -10.4 | -1.2 | 1.1 | -0.1 | 20.2 | 15.7*
O=S1(=O)N[C@@H](Cc2ccccc2)COc2cccc(N3CCC[C@H]3CO)c21 | x | -4.7 | -8.2 | x | x | x | x | x
O=C(COc1cc2oc(=O)c3c(c2cc1Cl)CCC3)NCCCN1CCCC1=O | x | 1.7 | 9.2 | -1.6 | -2.9 | -3.2 | x | x
O=C(NC1CCc2ccccc21)c1cc(COc2ccc(F)cc2Cl)on1 (centres undefined) | 15.5 | -6.7 | -0.1 | 1.7 | 11.2 | -13.2 | x | x
CC1(C(=O)Nc2ccc3c(c2)OCCO3)CSCC(=O)N1CCc1ccccc1F (centres undefined) | x | 5.9 | -12.1 | x | x | x | x | x
O=C(O)[C@H](Cc1ccccc1)N1C(=O)c2c(Cl)c(Cl)c(Cl)c(Cl)c2C1=O | x | 71.0* | -4.8 | 8.8 | 4.4 | -4.9 | -7.3 | 4.1
C1C2CC3C1C3C2=NN=C1C2CC3C(C2)C13 | x | 0.2 | 10.1 | x | x | x | x | x
O=C(/C=C/c1ccc2c(c1)OCCO2)c1ccccc1 | x | 26.6* | -4.5 | 1.5 | 20.0 | x | 56.3* | 43.4*
Cc1cccc(C)c1OCc1cn(CC(=O)c2ccc(O)cc2)nn1 | x | 45.0* | 5.7 | x | -5.9 | -1.3 | 65.9* | 36.8*
C#CCOCCOCCOCCNc1nc(N2CCN(C(=O)CCCCCCCCCCNC(=O)Cn3cc(C[C@@H](C)O)nn3)CC2)nc(N2CCN(C(=O)CCCCCCCCCCNC(=O)[C@@H]([C@H](C)O)n3cc(C)nn3)CC2)n1 | x | 97.1* | 0.1 | 5.8 | 20.6 | -17.0 | 7.7 | -7.3
CC(=O)OC[C@]12CC[C@H]3[C@@](C)(CC[C@H]4C(C)(C)CCC[C@]34C)[C@@H]1C[C@H](C1=CC(=O)O[C@H]1OC(C)=O)O2 | x | x | x | 11.7 | x | x | x | x
Cc1nc(C(C)NC(=O)c2cc(COc3ccc(C)c(C)c3)on2)c(C)s1 (centres undefined) | x | 29.2* | -2.7 | 2.0 | -3.4 | -3.6 | 2.5 | 10.1
COc1ccc(C(C(=O)NC(C)(C)C)n2c(-c3ccc(-c4ccccc4)cc3)nc3ccccc32)cc1 (centres undefined) | x | 0.0 | -8.5 | x | x | x | x | x
Cc1ccc(-n2c(CCC(=O)O)ccc2-c2cccs2)cc1 | -9.3 | 18.4 | -5.9 | 1.9 | 12.2 | -10.2 | x | x
CCOC(=O)C(NC(=O)c1ccccc1Cl)(Nc1sc2c(c1C(N)=O)CCC2)C(F)(F)F (centres undefined) | 10.3 | 23.5* | 2.5 | x | -0.7 | 8.6 | 22.8* | 26.5*
CCNC(=O)C1(C)CCN(C(=O)c2cccs2)C1 (centres undefined) | x | -1.6 | -1.3 | x | x | x | x | x
Cc1nc(CCNC(=O)CC2C(=O)NCCN2Cc2ccoc2)nc2c1CCCC2 (centres undefined) | -1.0 | 21.7 | -10.6 | -0.3 | 2.8 | -8.0 | x | x
SMILES | TLR4-MyD88 BLA | ABHD5-PLIN5 inh | NOD2-RIPK2 inh | NTR1 agonist | B2AR ag | TLR9-MyD88 inh | ABHD5 PLIN5 conf | HNF4 split-luc
COc1ccc2oc(=O)c(C(=O)NCc3ccco3)cc2c1 | 12.0 | 34.4* | 1.7 | -0.6 | 4.9 | 1.6 | 6.3 | 9.1
C[C@@H](NC(=O)[C@@H]1CCCN1C(=O)[C@@H]1CCCN1)c1ccccc1 | x | 2.4 | -9.7 | x | x | x | x | x
Cc1cccc(C)c1NC(=O)c1csc([C@H]2C[C@H](O)[C@@H](CO)O2)n1 | x | 2.3 | 2.6 | x | x | x | x | x
CCN1C(=O)CS/C1=N\S(=O)(=O)c1ccc(Cl)cc1 | -10.2 | -2.8 | -1.4 | 0.4 | 0.2 | 8.9 | x | x
O=c1cc(-c2ccc(Cl)cc2)oc(=O)[nH]1 | x | -1.8 | 1.4 | 4.0 | 5.3 | -5.5 | x | x
CCC(=O)Nc1cccc(C(=O)/C=C/c2ccc(F)cc2)c1 | -4.0 | 46.2* | 18.6 | 23.7 | 4.8 | 1.8 | 91.6* | 84.8*
CC(C)(C)C1=CC(=Nc2ccccc2N)C=C(C(C)(C)C)C1=O | -5.9 | 7.5 | -6.9 | -1.4 | 3.3 | -25.3 | x | x
Cc1nc(CNC(=O)CC2C(=O)NCCN2Cc2ccoc2)nc2c1CCCC2 (centres undefined) | x | 34.2* | -6.6 | -0.4 | 8.2 | -1.2 | 44.8* | 33.7*
CC(=O)c1ccc(-n2c(CCC(=O)O)ccc2-c2cccs2)cc1 | -6.9 | 31.8* | -3.8 | -1.0 | -1.0 | -7.0 | 5.3 | 49.5*
Cc1cc(C)nc(NS(=O)(=O)c2ccc(NCN3C(=O)c4ccccc4C3=O)cc2)n1 | x | 27.4* | 0.3 | x | x | -2.2 | 6.0 | 5.8
CCN1C(=O)c2cccc3c(S(=O)(=O)N4CCCC4C(=O)O)ccc1c23 (centres undefined) | x | -0.2 | 8.3 | -0.2 | -4.4 | -3.4 | x | x
CN(C)CCCN(C(=O)c1ccc(S(=O)(=O)N(C)Cc2ccccc2)cc1)c1nc2cc3c(cc2s1)OCO3 | x | 23.9* | 13.6 | 26.6 | 31.6 | 3.8 | 17.4 | 2.9
CCc1cc(C(c2ccc(OC)c(OC)c2)N2CCOCC2)c(NC(=O)c2ccccc2)s1 (centres undefined) | 2.8 | 33.0* | -5.4 | 23.4 | 10.9 | 3.5 | 99.1* | 86.4*
Cc1ccc(/C=C/C(=O)N2CC(C)CC(C)C2)o1 (centres undefined) | 3.8 | 27.7* | -2.3 | 1.1 | 5.5 | 4.9 | 23.5* | 36.2*
COc1ccc([C@H]2C[C@@H](O)[C@H](n3cc(C4CC4)nn3)CN2C(=O)C2CCCCC2)cc1 | x | -8.0 | -2.7 | x | x | 12.0 | x | x

Bioassay records (PubChem BioAssay)
